Rows were chosen to be rich in hits. Some 9.3% of all compounds tested hit in one or more screens of this group.
Rab9 promoter act = activates the Rab9 promoter | Potency, µM (top dose mostly 9.22 µM), without a hit: top-dose activation, negative = inhibition, usual class: activators | Huh7 Rab9 promoter-luciferase reporter, luminescence, 24 h | 2.8% of 320,000 active | AID 485297; further: % of control where 0% means no effect; nearly all actives have a fitted effect of over 60% in size
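Cells were plated at 1500 per well in reduced-serum medium with 10% FBS and left 2 h. Compound in DMSO was then added for 24 h at 37 °C. Reporter signal was read by luminescence after 10 min with luciferase detection reagent.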
ELG1 genotox = inducers of genotoxicity in HEK293T ELG1-luciferase cells | 1.3% of 330,000 active | Potency, µM (series often up to 46 µM), for the others: top-dose activity change, positive = activation, most hits filed as activators | HEK293T ELG1-luciferase reporter, luminescence, 16 h; further: % of control where 0% means no effect; nearly all actives have a fitted effect of over 60% in size
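Screening used a luciferase reporter fused to human ELG1 in HEK293T cells. Luminescence was read on a CCD plate imager after 16 hr exposure and 30 min ONE-Glo incubation.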
ELG1 repair inh = blocks ELG1-dependent DNA repair in HEK293T cells; HEK293T ELG1-luciferase reporter, luminescence, 16 h; DNA damage induced by 5-fluorouridine; Potency, µM (series often up to 46.1 µM), without a hit: top-dose activity change, negative = inhibition, hits mostly inhibitors; 2.3% of 330,000 active; AID 504467; further: on the % scale 0 is the no-effect control and ±100 the full control effect; nearly all actives have a fitted effect of over 55% in size
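Luminescence from the luciferase reporter, measured 30 min after ONE-Glo reagent at room temperature, was the read-out. Beforehand, 2,000 cells per well were exposed for 16 hr at 37 °C to 5-fluorouridine together with compound or vehicle.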
SMN2 splice up = increases expression of the SMN2 splice variant; Potency, µM (top dose mostly 46.1 µM), inactives show top-dose activity change, positive = activation, usual class: activators; 2.8% of 210,000 active; AID 1458; HEK293 SMN2-luciferase splicing reporter, luminescence, 30-36 h; further: % of control where 0% means no effect; nearly all actives have a fitted effect of over 55% in size
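HEK293 cells carry an SMN2 […]–luciferase reporter in which exon 7 inclusion puts luciferase in frame. Cells were plated 10-12 h before compound addition, then incubated 30-36 h at 37C. ONE-Glo luminescence was read; sodium butyrate at 4.5 mM final served as control.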
NPC1 promoter act = NPC1 promoter activation. 2.4% of 320,000 active. Potency, µM (titrated, usually from 9.22 µM), for the others: top-dose activation, actives largely listed as activators. AID 485313. Huh7 NPC1 promoter luciferase reporter, 24 h; further: % of control where 0% means no effect; nearly all actives have a fitted effect of over 60% in size
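Huh7 cells stably carrying NPC1 promoter–luciferase, plated in Opti-MEM with 10% FBS for 2 h, were exposed to compound in DMSO for 24 h at 37 °C; luciferase reagent was added for 10 min and luminescence read.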
FLuc counter = counter-screen for miR-21 project: firefly luciferase inhibitors or activators | P08659 | purified FLuc, Km substrates, luminescence inhibition | Potency, µM (doses to about 57.5 µM), inactives show at the highest dose activity change, negative = inhibition, hits mostly inhibitors | 6.9% of 360,000 active | AID 588342;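 further: plate controls were vehicle for no effect and reference inhibitor for full effect; nearly all actives have a fitted effect of over 55% in size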
Target sequence (P08659 whole entry, looked up): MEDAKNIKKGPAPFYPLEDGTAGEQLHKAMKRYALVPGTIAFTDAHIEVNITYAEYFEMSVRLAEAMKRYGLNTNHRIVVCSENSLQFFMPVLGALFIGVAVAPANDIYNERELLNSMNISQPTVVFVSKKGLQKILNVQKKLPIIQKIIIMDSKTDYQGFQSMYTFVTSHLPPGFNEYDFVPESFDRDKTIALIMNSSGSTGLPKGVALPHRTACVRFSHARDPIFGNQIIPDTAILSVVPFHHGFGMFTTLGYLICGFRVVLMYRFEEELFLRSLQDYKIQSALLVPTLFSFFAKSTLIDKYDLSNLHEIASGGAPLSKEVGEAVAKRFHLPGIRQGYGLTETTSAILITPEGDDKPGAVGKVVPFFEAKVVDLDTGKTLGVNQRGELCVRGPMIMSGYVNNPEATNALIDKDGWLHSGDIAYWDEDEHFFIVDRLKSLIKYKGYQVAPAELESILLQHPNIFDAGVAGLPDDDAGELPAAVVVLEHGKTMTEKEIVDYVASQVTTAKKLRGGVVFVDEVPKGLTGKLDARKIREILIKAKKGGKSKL
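Biochemical qHTS of compounds, final roughly 60 µM downward over six points, against 10 nM purified firefly luciferase using Km concentrations of substrates (10 uM D-luciferin, 10 uM ATP) in Tris acetate pH 7.5 buffer; luminescence output.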
Numbers without * were called inactive; ? = inconclusive; / = not tested or not shown; [ ] = another dose, or the depositor's remark. The call rests on the fitted dose curve; in most records, active means well fitted curve in the direction sought with a large enough effect; inconclusive means small, poorly fitted or top-dose-only effect, or another doubt; inactive means no such curve, though single readings can be large; an effect the other way counts as inactive or inconclusive. Potency means the concentration at half of the fitted maximal effect.

SMILES	Rab9 promoter act	ELG1 genotox	ELG1 repair inh	SMN2 splice up	NPC1 promoter act	FLuc counter
CC(C)N=C(NS(=O)(=O)c1ccccc1)C(Cl)(Cl)Cl	-18%	-14%	5.2µM*	?	-8%	3%
COc1ccc(C)cc1-n1nnnc1SCC(=O)c1ccc2c(c1)OCCO2	5%	-4%	7%	-1%	4%	17µM*
CC(=O)Nc1cccc(-c2cn3ccccc3n2)c1	27%	13%	?	?	16%	19µM*
CC(=O)Nc1ccc2c(c1)N(C(C)=O)c1ccccc1CC2	-9%	-2%	21µM*	/	-9%	2%
Cc1cccc(OCCCn2c(=O)sc3ccccc32)c1	3.2µM*	?	?	-5%	6%	21µM*
COCC(C)NC(=O)C1CC(=O)N(c2ccc(C)cc2)C1 (centres undefined)	18%	1%	18%	-1%	0%	0%
CC(C)[C@@H]1CC[C@@H](C)C[C@H]1OC(=O)C[n+]1cc(-c2ccc(Cl)cc2)n2c1CCCCC2	-27%	-7%	21µM*	/	-1%	-1%
CN1C(=O)CC(c2ccco2)Sc2ccccc21 (centres undefined)	-22%	?	?	?	-1%	-1%
CCN(CC)c1ccc(C(=O)NN)cc1	-2%	10%	-5%	-5%	-3%	-4%
CC(=O)Nc1ccc(S(=O)(=O)N2CCC(c3nc4ccc(C)cc4[nH]3)CC2)cc1	-1%	0%	?	-15%	0%	3%
C=CCn1cnc2c(c1=O)c1nc3ccccc3nc1n2Cc1ccccc1	-4%	3%	-16%	5%	0%	1%
O=c1[nH]c(-c2cccnc2)nc2sc(-c3ccccc3)cc12	26%	?	?	29%	-23%	4.8µM*
NC(=S)N/N=C/c1cc([N+](=O)[O-])ccc1OCCOc1ccccc1	4%	8%	24%	-3%	-1%	4%
CCOc1ccc2nc(C(C)O)[nH]c2c1 (centres undefined)	2%	0%	?	13%	0%	1%
CCOc1ccc2[nH]cc(S(=O)(=O)c3ccc(C)cc3)c(=O)c2c1	-2%	-12%	16µM*	-13%	-1%	-2%
Cc1ccsc1C1NC(=O)c2ccccc2N1 (centres undefined)	1%	-2%	9%	?	-13%	-5%
Cc1ccc(C)c(NC(=O)Nc2cccc(-c3cn4cccnc4n3)c2)c1	/	/	/	-4%	/	-3%
O=S(=O)(c1cc(Cl)c(Cl)cc1Cl)N1CCN2CCCC2C1 (centres undefined)	-7%	3%	-5%	/	1%	-1%
Cc1ccnc(NC(=O)COc2ccc3c(c2)CCC3)c1	2.5µM*	2.1µM*	?	/	3.2µM*	0.21µM*
CS(=O)(=O)N1CCc2cc(C(=O)Nc3cccc(F)c3)ccc21	/	/	/	11µM*	/	?
COc1ccccc1CCNC(=O)C(=O)NCC1OCCCN1S(=O)(=O)c1cc(C)ccc1C (centres undefined)	-2%	-11%	21µM*	/	0%	3%
Cc1ccc2nc(-c3cccc(S(=O)(=O)N4CCCC4)c3)cn2c1	0%	7%	?	/	-1%	6.7µM*
Nc1nc(SCC(=O)Nc2cccc(F)c2)n[nH]1	/	2%	?	/	/	/
COc1cccc(/C=N/Nc2ccnc(=O)[nH]2)c1O	-20%	11%	-11%	/	-22%	17µM*
COc1ccc(C(=O)O/N=C(\N)c2ccccc2)cc1	1.4µM*	1.8µM*	?	/	0.5µM*	0.21µM*
SMILES	Rab9 promoter act	ELG1 genotox	ELG1 repair inh	SMN2 splice up	NPC1 promoter act	FLuc counter
CN(C)c1oc(-c2ccc(OCc3ccc(Cl)cc3)cc2)nc1C#N	10%	15%	6%	-18%	-1%	1%
Cc1ccc(S(=O)(=O)N2CCCOC2CNC(=O)C(=O)NCCc2c[nH]c3ccccc23)cc1 (centres undefined)	0%	-10%	23µM*	-62%	-5%	2%
O=C(Nc1ccc([N+](=O)[O-])cc1)c1ccccc1	3.2µM*	15%	?	/	2.2µM*	17µM*
COc1cc(S(=O)(=O)Nc2cccc(C)c2)ccc1NC(=O)c1ccncc1	1%	1%	?	?	-4%	0%
Cc1ccc(-c2noc(-c3cc(-c4ccc(F)cc4)n[nH]3)n2)cc1	/	/	/	/	/	-10%
C/C(=N\Nc1ccccn1)c1ccc(C#N)cc1	4%	1%	29%	-5%	1%	?
O=C(CN1CCC(c2nc3ccccc3s2)CC1)NCc1cccs1	-18%	16%	9.2µM*	-88%	-14%	?
Cc1sc2nc(SCC(=O)C(C)(C)C)n(Cc3ccco3)c(=O)c2c1C	-15%	-4%	?	-22%	-26%	-1%
COc1cccc(NC(=O)c2cnn(-c3ccccc3)c2C)c1	13µM*	1.8µM*	?	/	?	1.5µM*
O=C(/C=C/c1ccccc1[N+](=O)[O-])Nc1ccccc1	0.71µM*	?	?	14µM*	2µM*	6µM*
CC(C)c1nc2sc3c(NCc4ccccc4)ncnc3c2c2c1COC(C)(C)C2	-12%	11%	?	-17%	-4%	1%
Cc1ccc(Nc2c3c(nc4ccccc24)CCC3)cc1F	/	/	/	-30%	/	-2%
C/C(=N\NC(=O)c1nc2ccccn2c1C)c1cc2ccccc2o1	3%	-6%	-29%	11%	-2%	-3%
CC(CCCC(C)(C)O)NC(=O)c1cc(COc2ccc3ncccc3c2)on1 (centres undefined)	-44%	-2%	2.6µM*	-41%	-24%	-21%
FC(F)(F)C1=Nc2cccc3cccc(c23)N1	0%	-2%	12%	/	0%	?
COC(C[C@H](O)C[C@H](O)COCc1ccccc1)OC	-6%	1%	12%	/	-3%	0%
CCOC(=O)N1CCc2c(sc3c2c(=O)n(-c2ccc(Cl)cc2)c(=O)n3Cc2cccc(C)c2)C1	/	/	/	-17%	/	2%
Clc1ccc(/C=N/NC2=Nc3cccc4cccc2c34)cc1	0.63µM*	?	?	11µM*	0.63µM*	1.7µM*
Cc1ccc(/C=C/c2nnc(-c3cccs3)o2)cc1	0.89µM*	?	?	10µM*	0.35µM*	1.7µM*
C[C@H]1CC(C)(C)C[C@@](OCCN2CCCCC2)(c2ccccc2)C1	/	/	/	-21%[9.22 µM]	/	/
